KLF5 inhibitor = KLF5 expression inhibitors, primary screen, DLD-1 cells, luminescence; actives 0.23% (n = 290,000); DLD-1 KLF5 promoter-luciferase reporter; inhibition, % at 5 µM; AID 1700, 2009;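 active = inhibition above a per-plate limit of that plate's mean compound inhibition plus 3 SD, cut at about 60% in these data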;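 note: 0% = DMSO wells and 100% = LY294002 at 200 µM; higher means less KLF5 promoter-driven luciferase light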
BaF3 tox = parental Ba/F3 cell viability inhibition, counter-screen for JAK2V617F inhibitor project, murine pro-B, CellTiter-Glo luminescence. CellTiter-Glo ATP luminescence. inhibition, % at 5.6 µM. actives 1.1% (n = 220,000). AID 1486, 2009;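 active = inhibition above a per-campaign cutoff, the mean inhibition of all tested compounds plus 3 SD, cut at about 27% in these data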;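 note: 0% = DMSO wells and 100% = JAK Inhibitor I control wells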
Ba/F3 V617F tox = reduced viability of JAK2V617F-dependent Ba/F3 cells, primary screen, JAK2V617F inhibitor project, cell-based, Ba/F3 EpoR-JAK2V617F, luminescence | ATP luminescence | inhibition, % at 5.6 µM | actives 1.1% (n = 220,000) | AID 1446, 2008;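 active = inhibition above the campaign mean plus 3 SD over all tested compounds, cut at about 24% in these data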;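 note: cytokine-independent growth of Ba/F3 cells driven by EpoR plus mutant JAK2; 0% = DMSO-treated cells and 100% = JAK inhibitor I control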
APP transl inh = inhibitors of APP translation via 5'UTR reporter, primary screen, APP 5'UTR luciferase, SH-SY5Y cells; inhibition, % at 2 µM; AID 1285, 2008; actives 0.82% (n = 190,000); SH-SY5Y APP 5'UTR-luciferase reporter, luminescence;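 active = inhibition above a set limit, derived from the sample mean plus 3 SD, cut at about 45% in these data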
IEC-6 tox = cytotoxicity in IEC-6 intestinal epithelial cells, primary screen, cytotoxicity control for KLF5 inhibitor project, cell-based, luminescence | IEC-6 cytotoxicity, luminescence viability | inhibition, % at 5 µM | actives 0.78% (n = 290,000) | AID 1825, 2009; in the data active = inhibition above about 22%;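 note: 0% = plate median of test compound wells and 100% = cytotoxic reference compound wells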
The depositor's hits bear a star; / = not tested or not shown. Sampled rows, rich in hits. Any-hit rate of the full collection: about 1.9%.

SMILES | KLF5 inhibitor | BaF3 tox | Ba/F3 V617F tox | APP transl inh | IEC-6 tox
O=C(N/N=C/c1ccc[nH]1)c1ccc(COc2cccc3cccnc23)cc1 | -21.6 | 80.4* | 86.5* | 46.1* | 38.7*
CCCC(=O)N1CCN(c2ccc(NC(=O)c3ccc([N+](=O)[O-])o3)cc2Cl)CC1 | -41.0 | 82.2* | 94.2* | 97.5* | 0.2
Cc1cccc(OCC(=O)Nc2cc(C)c(C)cc2O)c1 | -0.7 | 3.6 | -1.1 | -14.1 | -1.5
Cc1ccc2cc(CN(C)C(=O)C3CCCO3)c(=O)[nH]c2c1 (centres undefined) | -48.0 | 6.2 | -5.0 | -24.8 | -1.8
COc1ccc(CN2CCc3ccccc3C2)c(OC)c1 | -2.9 | -3.9 | -1.5 | / | 0.8
Nc1nc(Nc2ccccc2)nc(N2CCOCC2)c1[N+](=O)[O-] | -11.4 | 5.3 | -1.5 | 57.7* | -5.6
Cc1nn(Cc2ccccc2Cl)c2sc(C(=O)NC(C)(C)C)cc12 | 5.9 | 3.1 | -1.9 | -20.4 | 1.7
O=C(Oc1nsnc1N1CCOCC1)c1ccccc1 | -13.1 | 5.6 | 1.0 | 53.3* | 2.2
O=C(NCCCN1CCOCC1)c1ccc(NC(=O)C2COc3ccccc3O2)cc1 (centres undefined) | 5.3 | 89.8* | -0.1 | -8.4 | -2.3
CCN(CC)CCSc1nnc2c3ccccc3n(Cc3ccccc3)c2n1 | -2.9 | 48.8* | 29.4* | / | 5.0
COc1ccc(C(=O)/C(C#N)=N/Nc2ccc([N+](=O)[O-])cc2)cc1 | 3.8 | 7.1 | 0.2 | 91.9* | 17.7
CC1Sc2n(c3ccccc3[n+]2C)N=C1c1ccccc1 (centres undefined) | 5.3 | 74.5* | 98.9* | 19.0 | 20.9
O=[N+]([O-])c1ccc(N2CCN(c3ccc([N+](=O)[O-])cc3CO)CC2)c(CO)c1 | -4.2 | / | / | / | 11.8
O=C(Nc1ccc(CN2CCCCC2)cc1)Nc1ccccc1Cl | -19.0 | 59.2* | 0.9 | -41.6 | 8.6
N#Cc1c(-c2ccccc2)c(-c2ccccc2)nn(CC(=O)NNC(=O)Nc2ccccc2)c1=O | 23.7 | 43.2* | 19.6 | 3.1 | 15.5
O=C(NCCc1ccc(Cl)cc1)C1CCC(=O)N1Cc1ccc(F)cc1 (centres undefined) | -9.7 | 95.6* | -2.9 | -3.4 | -3.8
CCOC(=O)c1ccc2c(c1)[n+](CC)c(C)n2-c1ccccc1 | -16.9 | 75.8* | 38.3* | 16.9 | -5.5
CC(Oc1ccccc1)C(=O)Nc1ccc(C(N)=O)cc1 (centres undefined) | 6.1 | 0.3 | -2.3 | -10.4 | 4.4
C[n+]1c2n(c3ccccc31)N=C(c1ccc(Cl)cc1)CS2 | -2.3 | 67.3* | 78.1* | -4.3 | -0.9
CCn1cc(CN(C)S(=O)(=O)c2ccc3ccccc3c2)c(C)n1 | -6.8 | 7.3 | 1.1 | -8.9 | 7.4
Cc1ccc(Nc2cc(C)nn2-c2nc(C)cc(C)n2)cc1 | 23.6 | 6.0 | 2.5 | 6.1 | 30.1*
COc1ccc(S(=O)(=O)Nc2ccc(Cl)cn2)cc1 | -130.4 | / | / | / | 1.4
COc1ccc2[nH]c(C)c(CCN(Cc3cccs3)C(=S)Nc3cccc(F)c3)c2c1 | -29.3 | 51.1* | 44.9* | -2.0 | -4.7
O=C(Cn1c(=O)oc2ccccc21)NCCc1ccccc1 | -48.8 | / | / | / | -8.5
CC(C)C(=O)NCCCc1ccccc1 | -4.3 | 0.9 | 0.5 | 1.4 | 4.3
SMILES | KLF5 inhibitor | BaF3 tox | Ba/F3 V617F tox | APP transl inh | IEC-6 tox
c1ccc(-c2noc(-c3cccnc3)n2)nc1 | -111.8 | 8.6 | 2.9 | -75.0 | 6.9
CCN(C(=O)c1ccc(C(C)(C)C)cc1)c1nnc(Cn2nnc3ccccc32)s1 | -27.6 | 54.6* | 27.3* | 13.2 | 8.8
CC(C)(C)c1cc(C(c2cccnc2)N2CCN(CCO)CC2)cc(C(C)(C)C)c1O (centres undefined) | -0.1 | 2.7 | -1.8 | 58.7* | -2.7
CC(C)C[C@H](N)c1nnc(S(=O)(=O)Cc2cccc(F)c2)o1 | -21.0 | 1.0 | -2.9 | -4.6 | -3.6
O=S(Cc1ccc(Br)cc1)Cc1nnc(SCc2ccc(Br)cc2)n1-c1ccccc1 (centres undefined) | 17.0 | 33.8* | 14.8 | 14.7 | 7.3
COc1ccccc1NS(=O)(=O)c1cc(-c2cnc(C3CC3)o2)ccc1C | 23.7 | / | / | / | 19.7
NS(=O)(=O)c1ccc(Oc2ccc(S(N)(=O)=O)cc2)cc1 | -44.5 | 9.3 | 5.6 | -15.0 | -2.3
CCOc1ccc(NC(=O)CCC(=O)NNC(=O)c2ccccc2Cl)cc1 | -26.8 | / | / | / | 1.0
NC(=O)c1ccccc1NC(=O)CCc1ccccc1 | -63.2 | 0.3 | -5.1 | -4.1 | -3.9
CC(C)(C)SCCNS(=O)(=O)c1ccc2ccccc2c1 | -2.6 | -0.1 | -2.0 | 10.3 | -0.2
CCOC(=O)c1c(C)[nH]c(C(=O)N/N=C/c2ccc(Br)cc2)c1C | 72.2* | 77.8* | 73.1* | 94.7* | 85.1*
Nc1ccccc1NC1=CC(=O)CC(c2ccco2)C1 (centres undefined) | -2.0 | 3.1 | 0.4 | -35.6 | -0.8
O=C(Cc1cccs1)N1CCN(c2ccccn2)CC1 | -1.1 | 4.4 | 7.0 | / | 1.6
COc1ccc(N=Nc2ccc(O)c3ncccc23)cc1 | -12.8 | 4.1 | -2.9 | / | 10.4
CC(C)COc1ccc(CN=C(N)N=C(N)N)cc1Cl | 0.8 | 13.9 | 10.3 | 1.6 | -3.3
COc1cccc(-n2c(-c3cccc(S(=O)(=O)N(C)C)c3)n[nH]c2=S)c1 | -11.4 | 5.5 | 1.2 | -8.2 | 3.0
CCOC1=C/C(=C/c2c(N)n3nc(-c4ccccc4)sc3nc2=O)C=CC1=O | -47.0 | 5.9 | 0.0 | -31.5 | 0.2
C=C1/C(=C\C=C2/CCC[C@]3(C)[C@@H]([C@H](C)CCCC(C)(C)O)CC[C@@H]23)C[C@@H](O)C[C@@H]1O | -34.8 | 2.8 | 44.9* | / | 1.7
CCOc1ccc(NC(C(=O)Nc2cccc(C(C)=O)c2)c2ccccc2)cc1 (centres undefined) | 10.9 | 53.7* | 50.7* | 4.6 | 6.3
CCc1cc2c(=O)n(Cc3ccco3)c(SCC(=O)NCC3CCCO3)nc2s1 (centres undefined) | 17.5 | / | / | / | 3.7
COc1ccc(C(=O)/C(C#N)=N/Nc2ccccc2[N+](=O)[O-])cc1 | -5.8 | 2.3 | -0.6 | 70.4* | 3.8
COc1ccccc1Oc1cc(-n2nc(C)cc2C)ncn1 | -12.4 | 10.7 | 6.7 | -17.7 | -1.7
C/C(=N\S(=O)(=O)c1ccc(C)cc1)N1CCCCC1 | -20.3 | 79.8* | 0.6 | -1.7 | -0.4
CCC/C=N/NC(=O)c1[nH]c2c([N+](=O)[O-])cccc2c1C | 6.7 | 1.5 | -5.0 | 89.4* | 9.0
COc1ccccc1CNC(=O)c1cc(C(C)=O)c[nH]1 | -8.2 | / | / | / | 3.6
O=C(COc1ccc(Oc2ccccc2)cc1)NCc1cn2ccccc2n1 | 21.9 | 26.6* | 31.1* | 18.2 | 37.4*
